Laboratory results: PubChem BioAssay (Tox21)
Results filed as inconclusive are left out. Entries that show only a call come without a potency. Unmarked numbers belong to inactive results. Activity calls are given as the source filed them. Unless noted, calls follow the shape of the dose curve; as a rule, active = well fitted curve in the direction sought with a large enough effect in the repeat runs; inconclusive = weak or mixed curves; inactive = no such curve, though single readings can be large; an effect the other way counts as inactive or inconclusive.

Assays:
[1] = qHTS assay to identify small molecule agonists of the vitamin D receptor (VDR) signaling pathway - cell viability counter screen (AID 743224); also: nearly all actives have a fitted effect of over 50% in size; also: potency is read from the fitted curve at half-maximal effect
In short: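 VDR-bla cells were preincubated 4 h at 37C/5% CO2, then exposed to compounds for 16 h. After the 2 h room-temperature bla FRET read, CellTiter-Glo was added to the same wells and luminescence read after 30 min.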

[2] = qHTS assay to identify small molecule antagonists of the vitamin D receptor (VDR) signaling pathway - cell viability counter screen (AID 743225); also: nearly all actives have a fitted effect of over 50% in size
In short: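 Parallel cytotoxicity test: VDR-UAS-bla HEK 293T, 3 nM (final) 1-alpha,25-dihydroxyvitamin D3 with test compound, 16 h, 37C. Endpoint is CellTiter-Glo luminescence in the same wells.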

[3] = qHTS assay to identify small molecule agonists of the NFkB signaling pathway (AID 1159509; active = well fitted curve in the direction sought with a large enough effect in the signal ratio in the repeat runs, not every such curve was filed as active; the % refers to the signal ratio; also: series mostly up to about 61 µM)
In short: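 After overnight attachment, reporter cells received test compounds, DMSO or positive controls and were incubated 5 hr at 37 C. FRET substrate was then added for 1.5 hr at room temperature before dual-emission fluorescence reading.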

[4] = qHTS assay to identify small molecule agonists of the NFkB signaling pathway - cell viability counter screen (AID 1159515; calls by dose curve; also: series mostly up to about 61 µM; nearly all actives have a fitted effect of over 55% in size)
In short: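 NFkB-bla ME-180 cells, 2,000/well, were plated overnight at 37 C, 5% CO2, then exposed to compounds in DMSO for 5 hr. After the bla FRET read, CellTiter-Glo was added to the same wells; luminescence was read after 30 min at room temperature.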

[5] = qHTS assay to identify small molecule agonists of the endoplasmic reticulum stress response signaling pathway (AID 1159516; active = well fitted activation curve with a large enough effect in the signal ratio in the repeat runs, not every such curve was filed as active; the % refers to the signal ratio)
In short: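 CellSensor ESRE-bla HeLa cells, carrying a beta-lactamase reporter driven by the ER stress response element, were plated overnight and exposed to compounds for 5 hr at 37 C. Reporter activity was read as FRET substrate fluorescence after 2 hr at room temperature.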

[6] = qHTS assay to identify small molecule agonists of the endoplasmic reticulum stress response signaling pathway - cell viability counter screen (AID 1159517; calls by dose curve; also: series mostly up to about 61 µM; nearly all actives have a fitted effect of over 50% in size)
In short: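 Cells, HeLa ESRE-bla; density, 1,500/well; dosing, 5 hr at 37 C, 5% CO2; readout, CellTiter-Glo luminescence after 30 min RT.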

[7] = qHTS assay to identify small molecule antagonists of the retinoid-related orphan receptor gamma (ROR-gamma) signaling pathway - cell viability counter screen (AID 1159520); also: nearly all actives have a fitted effect of over 50% in size; also: potency is read from the fitted curve at half-maximal effect
In short: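 Cytotoxicity was read from cellular ATP (CellTiter-Glo luminescence) after 16 hr at 37 C with 1 uM doxycycline induction. The inducer was added 2 hr after compound transfer to Tet-on ROR gamma CHO cells.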

[8] = qHTS assay to identify small molecule agonists of the AP-1 signaling pathway - cell viability counter screen (AID 1159525; calls by dose curve; also: nearly all actives have a fitted effect of over 55% in size)
In short: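 Luminescent ATP readout (Cell Titer Glo, 30 min RT), normalised to DMSO and tetra n-octyl ammonium bromide controls. Cells were ME-180 AP-1-bla in 0.5% dialyzed FBS Opti-MEM, with a 5 h, 37 °C compound exposure.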

[9] = qHTS assay to identify small molecule agonists of the AP-1 signaling pathway (AID 1159526; calls by dose curve)
[10] = qHTS assay to identify small molecule agonists of the RXR signaling pathway - cell viability counter screen (AID 1159529); also: nearly all actives have a fitted effect of over 50% in size; also: potency is read from the fitted curve at half-maximal effect
In short: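 In this parallel viability measure, GeneBLAzer RXR-alpha HEK 293T cells (2% charcoal-stripped FBS) were given a 5 hr preincubation, treated with compounds 16 hr at 37 C, and read by CellTiter-Glo luminescence.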

[11] = qHTS assay to identify small molecule antagonists of the retinoid acid receptor (RAR) signaling pathway - cell viability counter screen (AID 1159551); also: nearly all actives have a fitted effect of over 35% in size
In short: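 C3RL4 cells were seeded overnight at 37 C, then treated with compounds plus 1 uM (final) retinol for 6 h at 37 C. Viability was read as ATP by CellTiter-Glo luminescence after 30 min at room temperature.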

[12] = qHTS assay to identify small molecule antagonists of the retinoic acid receptor (RAR) signaling pathway (AID 1159552; also: nearly all actives have a fitted effect of over 50% in size; also: potency is read from the fitted curve at half-maximal effect)
In short: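 C3RL4 RARE-luc cells, overnight plating; retinol 1 uM final added right after compound; 6 hr 37 C; luciferase read at 30 min RT.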

[13] = qHTS assay to identify small molecule agonists of the retinoic acid receptor (RAR) signaling pathway (AID 1159553); also: potency is read from the fitted curve at half-maximal effect
In short: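 C3RL4 cells carrying a RARE luciferase reporter were plated overnight at 37 C, then exposed to compounds in DMSO for 6 hr at 37 C and 5% CO2. Luminescence was read 30 min after luciferase reagent addition at room temperature.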

[14] = target: Retinoic acid receptor RXR-alpha (Homo sapiens) (UniProt P19793); assay: qHTS assay to identify small molecule agonists of the RXR signaling pathway (AID 1159527; calls by dose curve; also: nearly all actives have a fitted effect of over 35% in size)
Sequence of Retinoic acid receptor RXR-alpha (Homo sapiens) (P19793 whole entry, looked up): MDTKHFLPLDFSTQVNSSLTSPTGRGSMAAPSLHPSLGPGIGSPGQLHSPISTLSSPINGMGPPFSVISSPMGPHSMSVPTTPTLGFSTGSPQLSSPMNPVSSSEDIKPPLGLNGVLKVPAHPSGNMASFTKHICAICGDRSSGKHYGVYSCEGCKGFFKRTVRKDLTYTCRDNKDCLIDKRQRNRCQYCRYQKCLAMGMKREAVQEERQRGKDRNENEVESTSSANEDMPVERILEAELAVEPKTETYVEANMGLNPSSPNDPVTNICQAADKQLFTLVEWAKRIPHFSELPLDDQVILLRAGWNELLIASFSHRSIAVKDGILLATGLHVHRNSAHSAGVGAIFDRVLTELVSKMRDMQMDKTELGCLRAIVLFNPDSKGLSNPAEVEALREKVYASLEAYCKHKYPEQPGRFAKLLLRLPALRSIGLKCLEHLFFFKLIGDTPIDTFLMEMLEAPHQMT
In short: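 16 hr incubation of compound-treated RXR-alpha-UAS-bla HEK 293T cells (2% charcoal-stripped FBS, 37 C) preceded a 2 hr room-temperature LiveBLAzer FRET substrate step and blue/green fluorescence measurement.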

Structure (SMILES) | Potency [1] | Potency [2] | outcome [3] | outcome [4] | outcome [5] | outcome [6] | Potency [7] | outcome [8] | outcome [9] | Potency [10] | Potency [11] | Potency [12] | Potency [13] | Potency [14]
NCC1CCCC(CN)C1 (configuration not stated) | inactive | inactive | inactive | inactive | inactive | inactive | inactive | inactive | inactive | inactive | inactive | inactive | inactive | –
O=C(O)c1ccc(CO)o1 | inactive | inactive | inactive | inactive | inactive | inactive | inactive | inactive | inactive | inactive | inactive | inactive | inactive | –
O=C(O)Cc1ccc(-c2ccccc2)cc1 | inactive | inactive | inactive | inactive | inactive | inactive | inactive | inactive | inactive | inactive | inactive | inactive | inactive | –
COc1cc2c(N3CCN(C(=O)Nc4ccc(OC(C)C)cc4)CC3)ncnc2cc1OCCCN1CCCCC1 | inactive | inactive | inactive | inactive | inactive | inactive | inactive | inactive | inactive | – | inactive | – | inactive | inactive
ON(Cc1ccccc1)Cc1ccccc1 | – | inactive | inactive | inactive | inactive | inactive | inactive | inactive | inactive | inactive | inactive | – | inactive | –
CC(=O)N(c1onc(C)c1C)S(=O)(=O)c1ccc(N)cc1 | inactive | inactive | inactive | inactive | inactive | inactive | inactive | inactive | inactive | inactive | inactive | inactive | inactive | –
Cc1ccnc2ccccc12 | inactive | inactive | inactive | inactive | inactive | inactive | inactive | inactive | inactive | inactive | inactive | inactive | – | –
O=C(NCCCN1CCOCC1)c1ccc(Cl)cc1 | inactive | inactive | inactive | inactive | inactive | inactive | inactive | inactive | inactive | inactive | inactive | inactive | – | –
Brc1cc(-c2ccc(Br)c(Br)c2Br)cc(Br)c1Br | inactive | inactive | inactive | inactive | inactive | inactive | inactive | inactive | inactive | 10.8 µM (active) | inactive | – | inactive | –
COc1ccc(CCC(=O)c2c(O)cc(O[C@@H]3O[C@H](CO)[C@@H](O)[C@H](O)[C@H]3O[C@@H]3O[C@@H](C)[C@H](O)[C@@H](O)[C@H]3O)cc2O)cc1O | inactive | inactive | inactive | inactive | inactive | inactive | inactive | inactive | inactive | inactive | inactive | – | inactive | –
CC(C)CCCCCOC(=O)CCCCC(=O)OCCCCCC(C)C | inactive | inactive | inactive | inactive | inactive | inactive | inactive | inactive | inactive | inactive | inactive | inactive | inactive | –
C[C@@H]1C[C@H]2[C@@H]3CCC4=CC(=O)C=C[C@]4(C)[C@@]3(F)[C@@H](O)C[C@]2(C)[C@H]1C(=O)CO | inactive | inactive | inactive | inactive | inactive | inactive | inactive | inactive | inactive | – | inactive | inactive | inactive | inactive
N#C/C(=C1/SC[C@@H](c2ccc(Cl)cc2Cl)S1)n1ccnc1 | – | – | inactive | inactive | inactive | inactive | inactive | inactive | inactive | inactive | inactive | – | inactive | –
CCCCCCCCCCCC(=O)[O][Sn]([CH2]CCC)([CH2]CCC)[O]C(=O)CCCCCCCCCCC | 23.7 µM (active) | inactive | inactive | inactive | inactive | inactive | 13.3 µM (active) | inactive | inactive | inactive | inactive | 29.8 µM (active) | inactive | –
CC(C)=CC=O | inactive | inactive | inactive | inactive | inactive | inactive | inactive | inactive | inactive | inactive | inactive | inactive | inactive | –
CCCOC(=O)c1ccc(C(=O)OCCC)nc1 | inactive | inactive | inactive | inactive | inactive | inactive | inactive | inactive | inactive | inactive | inactive | – | 68.6 µM (active) | –
C=C(C)C(=O)OCCOC(=O)CC(C)=O | inactive | – | inactive | inactive | inactive | inactive | inactive | inactive | inactive | inactive | inactive | – | – | –
Nc1c(I)cc(I)c(C(=O)N(CCC(=O)O)c2ccccc2)c1I | inactive | inactive | inactive | inactive | inactive | inactive | inactive | inactive | inactive | inactive | inactive | inactive | inactive | –
Nc1ccc(C(=O)OCCCOC(=O)c2ccc(N)cc2)cc1 | inactive | inactive | inactive | inactive | inactive | inactive | inactive | inactive | inactive | inactive | inactive | inactive | – | –
